Test results from PubChem BioAssay AID588342 (National Center for Advancing Translational Sciences (NCATS), 2011).
Several values for one entry are separate records, joined by “and”; a condition that tells them apart may be missing. Identical values can stand only once. Out of some 360,000 compounds screened, about 25,000 (6.9%) were called active. Not shown: some 9% with an inconclusive outcome. Calls come from the whole dose curve; as a rule, active = well fitted inhibition curve with a large enough effect; inconclusive = small, poorly fitted or top-dose-only effect; inactive = flat fitted curve, though single readings scatter. The entries come from a sample that favours actives as a whole. Entries that show only a call come without a potency. More than one record can exist for a structure, and the calls need not agree.

What follows are compounds tested against Luciferin 4-monooxygenase (Photinus pyralis) (UniProt P08659) (assay: qHTS profiling assay for firefly luciferase inhibitor/activator using purifed enzyme and Km concentrations of substrates (counterscreen for miR-21 project)). Details: purified FLuc, luminescence inhibition; series mostly up to 57.5 µM.
Procedure, shortened: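 Purified P. pyralis luciferase, 10 nM final, with Km-level 10 uM D-luciferin and 10 uM ATP in 50 mM Tris acetate pH 7.5, 10 mM Mg acetate, 0.01% Tween-20, 0.05% BSA; 6-point qHTS titration about 60 µM downward; luminescence read.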
Note: nearly all actives have a fitted effect of over 55% in size.
Potency is the fitted concentration of half-maximal effect.

Chain of Luciferin 4-monooxygenase (Photinus pyralis) (P08659 whole entry, looked up): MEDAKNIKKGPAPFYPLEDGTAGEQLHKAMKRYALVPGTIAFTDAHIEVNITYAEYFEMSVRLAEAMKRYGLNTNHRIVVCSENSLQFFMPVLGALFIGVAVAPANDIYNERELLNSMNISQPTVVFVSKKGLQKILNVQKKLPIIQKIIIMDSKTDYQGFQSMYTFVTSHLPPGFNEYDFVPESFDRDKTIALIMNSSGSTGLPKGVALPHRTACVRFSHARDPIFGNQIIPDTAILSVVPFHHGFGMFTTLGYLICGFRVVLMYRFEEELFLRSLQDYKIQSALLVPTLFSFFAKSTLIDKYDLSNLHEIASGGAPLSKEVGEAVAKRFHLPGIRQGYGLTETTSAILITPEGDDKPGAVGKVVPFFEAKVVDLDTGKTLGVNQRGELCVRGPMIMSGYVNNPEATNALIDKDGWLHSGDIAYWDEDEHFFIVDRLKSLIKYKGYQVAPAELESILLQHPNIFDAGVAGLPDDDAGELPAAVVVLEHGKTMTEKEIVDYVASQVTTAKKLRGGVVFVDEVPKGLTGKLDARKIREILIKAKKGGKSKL

SMILES | Potency | activity change, negative = inhibition
COc1ccccc1NC(=O)C(C)OC(=O)CC1CCCC1 (stereo not given) | inactive | 
COc1ccc(-c2noc(CCC(=O)N(C)c3ccccc3C)n2)cc1 | inactive | 
CC1(C)Cc2c(sc(NC(=O)C(=O)N3CCOCC3)c2C#N)CO1 | inactive | 
CS(=O)(=O)Nc1cccc(C2=NN(S(=O)(=O)c3ccccc3)C(c3cccs3)C2)c1 (stereo not given) | inactive | 
Cc1ccc(O)c(NC(=O)c2cc(-c3ccc(F)cc3)no2)c1 | inactive | 
CC(=O)c1ccc2c(c1)c1ccccc1n2CC(C)C | inactive | 
Cc1ccc(C)c(N2CCN(C(=O)CN3C(=O)COc4ccc(S(=O)(=O)N5CCCCCC5)cc43)CC2)c1 | inactive | 
COc1ccc(/C(O)=C2/C(=O)C(=O)N(c3nc(C)c(C)s3)C2c2ccco2)cc1 (stereo not given) | inactive | 
O=S(=O)(Nc1cccc(-n2cnnn2)c1)c1cnc(Cl)c(Cl)c1 | inactive | 
Cc1cc(C(=O)COC(=O)CCCN2C(=O)c3ccccc3C2=O)c(C)n1C | 23.9 µM (active) | 
COc1cccc(OCC(O)CNC(=O)c2oc3c(C)c(C)ccc3c2C)c1 (stereo not given) | inactive | 
Cc1nc2ccccc2c(=O)n1NC(=O)c1ccccc1 | inactive | 
Cc1cc(C(=O)COC(=O)CNC(=O)c2ccc(F)cc2)c(C)n1Cc1ccco1 | 6.75 µM (active) | 
CN(C(=O)COC(=O)Cn1cnc2c1c(=O)n(C)c(=O)n2C)C1(C#N)CCCCC1 | inactive | 
CCC(=O)c1ccc(OCC(=O)Nc2ccc(N3CCCCC3)cc2)cc1 | inactive | 
CC(C)=C1SC(N2CCN(c3ccc(C)c(Cl)c3)CC2)=NC1=O | inactive | 
COc1cccc(COc2ccc(N(C)S(=O)(=O)c3ccccc3)cc2)c1 | inactive | 
O=C(Nc1nc(-c2cccnc2)cs1)c1ccccc1F | inactive | 
NS(=O)(=O)c1ccc(-c2ccc(/C=C3\SC(=O)NC3=O)o2)cc1 | 13.5 µM (active) | 
CC(=O)Nc1cc(C(=O)NCc2ccc(F)cc2Cl)ccc1Sc1ccc(Cl)cc1 | inactive | 
CNS(=O)(=O)c1cccc(C(=O)NCC2CCCCC2)c1 | inactive | 
O=C(c1cc(-c2ccc(O)cc2)on1)N1CCCc2ccccc21 | 16.9 µM (active) | 
C/C(=N\NC(=O)c1nc(C)cc(C)n1)c1ccccc1 | 12 µM (active) | 
COc1ccc(-c2nn(-c3ccccc3)cc2/C=N/Nc2ccccn2)cc1OC | 10.7 µM (active) | 
CC(C)C(=O)NCc1cc(-c2ccc(Cl)cc2)no1 | inactive | 

SMILES | Potency | activity change, negative = inhibition
O=C(O)c1cscn1 | inactive | 
O=C(NCCc1ccc(F)cc1)c1ccc2nccnc2c1 | 8.49 µM (active) | 
CCCc1nc(NCc2ccc3c(c2)OCO3)c2nnn(Cc3ccccc3Cl)c2n1 | inactive | 
COc1ccccc1N1CC(C(=O)Nc2nnc(SCC(=O)NCC3CCCO3)s2)CC1=O (stereo not given) | inactive | 
O=C(CCC(=O)N1CC2CCCN2c2ccccc21)NCc1ccccc1Cl (stereo not given) | inactive | 
COc1ccc(C(=O)Nc2nc(-c3ccc(OC)cc3)c(-c3ccc([N+](=O)[O-])cc3)s2)cc1 | inactive | 
O=C(Cn1nnc2ccccc2c1=O)Nc1cc(C(F)(F)F)ccc1N1CCOCC1 | inactive | 
COC(=O)Cn1cnc2scc(-c3ccc(C)c(C)c3)c2c1=O | inactive | 
COc1ccc(-c2cc3ncccc3cn2)cc1 | 5.36 µM (active) | 
O=C(CN1C(=O)NC2(CCOc3ccccc32)C1=O)NCc1ccc(F)cc1 (stereo not given) | inactive | 
Cc1ccc(CNC(=O)CCNS(=O)(=O)c2ccc3c(c2)oc(=O)n3C)cc1 | inactive | 
COc1ccc(CN2C(=O)C(NC(=O)c3cccc(C)c3)(C(F)(F)F)N=C2c2ccccc2)cc1 (stereo not given) | inactive | 
COCc1nnc(NC(=O)c2ccc3c(c2)OCO3)s1 | 23.9 µM (active) | 
Cc1ccc2nc(Nc3ccccc3)cc(C)c2c1 | 23.9 µM (active) | 
Cc1nc2c(c(C)nn2-c2ccccc2)c(C)c1CCC(=O)NCCc1ccc(Cl)cc1 | inactive | 
CCC(CC)C(=O)N1CCc2cc(OC)c(OC)cc2C1COc1ccc(F)cc1 (stereo not given) | inactive | 
Nc1nnnn1CC(=O)N/N=C/c1ccc(-c2cccc(Cl)c2)o1 | inactive | 
CSCCC(C(=O)NC1=NCCS1)N1C(=O)c2ccccc2C1=O (stereo not given) | inactive | 
CC1(c2ccc(Cl)cc2Cl)NC(=O)N(CC(=O)Nc2cccnc2Cl)C1=O (stereo not given) | inactive | 
COc1ccc(/C=N/Nc2ncnc3sc4c(c23)CCCC4)cc1O | 1.69 µM (active) | 
CCc1ccc(Sc2cc(C(=O)NCCCOC(C)C)c3ccccc3n2)cc1 | inactive | 
COc1ccc(NC(=O)C(=O)NCc2ccco2)cc1 | inactive | 
CN(Cc1ccc(F)cc1)C(=O)COc1ccc2ccccc2c1 | inactive | 
COc1cc(SC)ccc1C(=O)N(Cc1ccccc1)c1ccccc1 | inactive | 
Cc1ccc(Cl)cc1-n1ncc2c(N3CCC(C(N)=O)CC3)ncnc21 | inactive | 

SMILES | Potency | activity change, negative = inhibition
COc1ccc(C(=O)Nc2ccc(-n3nncc3C(C)(C)C)cc2)cc1 | inactive | 
Cc1cccc(C)c1-n1ncc(C(=O)NCCCN2CCCCC2)c1C1CCN(C(=O)OC(C)(C)C)CC1 | inactive | 
O=c1c(Cl)c(NC2CC2)cnn1-c1ccccc1 | inactive | 
Cc1cccc(-n2c(=O)c3c(c4cc(C)ccc4n3C)n(CC(=O)Nc3ccccc3Cl)c2=O)c1 | inactive | 
COc1ccccc1NC(=O)c1cc(S(=O)(=O)NCCc2ccccc2)ccc1F | inactive | 
O=C(Nc1ccc2c(c1)OCCO2)c1ccc(Cl)c(S(=O)(=O)N2CCCCC2)c1 | 13.5 µM (active) | 
COc1cccc(OC)c1OCCN1CCN(C(=O)c2ccco2)CC1 | inactive | 
COc1ccc2nc(N3CCCC(O)C3)c(C#N)cc2c1 (stereo not given) | 7.57 µM (active) | 
CCOc1cc(-c2nnc(SCC(=O)NC3CCCC3)nc2-c2ccc(OC)c(OCC)c2)ccc1OC | inactive | 
CCCOc1ccc(NC(=O)C2CCCNC2=O)cc1 (stereo not given) |  | 3.63% [at 2.3 µM] (inactive)
COc1ccc(S(=O)(=O)/N=C2\C=C(NS(=O)(=O)c3ccccc3)C(=O)c3ccccc32)cc1 | 15.1 µM (active) | 
CC(=O)c1ccc(NC(=O)CSC(=S)N2CCCC2)cc1 | inactive | 
COc1ccc(C(=O)Nc2c(Cl)cc(Cl)cc2C(=O)N2CCC(C)CC2)cc1 | inactive | 
Cc1nnc(N2CCC(C(=O)Nc3ccc(F)cc3)CC2)c2nn(-c3ccc(Cl)cc3)c(C)c12 | inactive | 
O=C(/C=C/c1ccccc1Cl)Nc1ccc(S(=O)(=O)Nc2ncccn2)cc1 | 13.5 µM (active) | 
Cc1cc(-c2n[nH]c(=S)n2/N=C/C(Br)=C/c2ccccc2)n[nH]1 | inactive | 
COC(=O)c1cnc(Nc2cc(C)ccc2OC)c2ccccc12 | inactive | 
O=C(Nc1nnc(S(=O)(=O)N2CCCCCC2)s1)c1cccc(Br)c1 | inactive and 26.9 µM (active) | 
COc1cc2ccccc2cc1C(=O)Nc1nc(C)c(C(C)=O)s1 | 4.78 µM (active) | 
COc1cc(OC)cc(C(=O)NNC(=O)CCOc2ccccc2OC)c1 | inactive | 
CN(CC(=O)Nc1ccc(Cl)c(C(F)(F)F)c1)C(=O)CCC(=O)c1ccccc1 | inactive | 
O=C(CCS(=O)(=O)c1cc(Br)cc2c1N(C(=O)C1CC1)CC2)Nc1ccc(Br)cc1F | inactive | 
COc1ccccc1N1CCN(C(=O)C2CCN(S(=O)(=O)c3c(C)noc3/C=C/c3ccc(C)cc3)CC2)CC1 | inactive | 
CCOc1ccc(S(=O)(=O)Nc2ccc(S(=O)(=O)Nc3cc(OC)ccc3OC)cc2)cc1 | inactive | 
O=C(COc1ccc(Br)cc1F)NC1CCN(Cc2ccccc2)CC1 | inactive | 

SMILES | Potency | activity change, negative = inhibition
Cc1cc(C)cc(Nc2ncnc3onc(-c4ccc(F)cc4)c23)c1 | inactive | 
CCOc1ccccc1NC(=O)CCn1cnnn1 | inactive | 
O=C(c1ccc(C(F)(F)F)cc1)N1CCC(c2nc(-c3ccc(S(=O)(=O)N4CCCC4)cc3)no2)CC1 | inactive | 
CN1CCN(CC(=O)Nc2cccc([N+](=O)[O-])c2)CC1 | inactive | 
CSc1ccccc1OCc1cc(C(=O)N(C)CCc2c(C)n[nH]c2C)no1 | inactive | 
CCOC(=O)c1ccc(Nc2cc(C)nc3nc(C)nn23)cc1 | inactive | 
Cc1ccc(NC(=O)NC(=O)c2ccccc2)cc1F | inactive | 
CCC(NC(=O)c1ccccc1NC(=O)c1ccccc1)C(=O)NNC(=O)CSc1nc2ccccc2o1 (stereo not given) | inactive | 
Cc1nn(-c2ccc(F)cc2)c(-n2cccc2)c1C(=O)N1CCN(c2ccccc2)CC1 | inactive | 
Cc1ccnc(NC(=O)C(C)N2C(=O)c3ccccc3C2=O)c1 (stereo not given) | inactive | 
Cc1cc(N/N=C\c2ccc(Br)cc2)nc(-n2nc(C)cc2C)n1 | inactive | 
C/C(=C\C(=O)c1cccnc1)Nc1ccc(C)c(C)c1 | 6.75 µM (active) | 
COC(=O)c1cccc(NS(C)(=O)=O)c1 | inactive | 
CCOc1ccc(C(=O)c2cn(Cc3ccc(F)cc3)c3ccc(F)cc3c2=O)cc1 | inactive | 
O=C(Cc1ccccc1)Nc1ccc(C(=O)Nc2ccccc2C(=O)O)cc1 | inactive | 
CCOC(=O)c1c(C)[nH]c(CCC(=O)NCCCN2CCN(c3cccc(Cl)c3)CC2)c1C | inactive | 
CCCCN(C)S(=O)(=O)c1ccc(C(=O)Nc2sc3c(c2C(N)=O)CC(C)(C)NC3(C)C)cc1 | inactive | 
Cc1ccccc1OCC(=O)Nc1ccc2c(c1)ncn2C | 21.3 µM (active) | 
CN(C(=O)CCN1C(=O)/C(=C/c2ccccc2F)SC1=S)C1CCS(=O)(=O)C1 (stereo not given) | 26.9 µM (active) | 
CC(C)c1ccc(Nc2ncccc2C#N)cc1 | 15.1 µM (active) | 
CC(CO)NCC12CC3CC(CC(C3)C1)C2 (stereo not given) | inactive | 
COc1ccccc1N1CCN(C(CNC(=O)C(=O)NCc2ccc(C)cc2)c2cccnc2)CC1 (stereo not given) | inactive | 
CCC(=O)N1CCc2cc(CNC(=O)Nc3ccccc3Cl)ccc21 | inactive | 
COc1ccc(-c2cn3c(n2)sc2cc(C(=O)Nc4ccccc4F)ccc23)cc1 | inactive | 
Cc1ccc(C(=O)COC(=O)C(Cc2c[nH]c3ccccc23)NC(=O)c2ccc(Br)cc2)cc1 (stereo not given) | inactive | 
